Test results as given in the supplement of paper PMC8253809.
Where “and” joins values, the source holds several entries; their conditions need not be identical. Equal entries are not always repeated.

Columns and labels:
Test in all cases: growth inhibition (% activity, log2 RLU normalised to DMSO / staurosporine); higher = more growth inhibition
Settings in all cases: 33 µM
DIPGX29 = tested on: DIPGX29 (H3.3 K27M diffuse intrinsic pontine glioma line)
In short: (§1)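 The growth-inhibition value comes from CellTiter-Glo luminescence, log2-transformed, normalised per plate to % activity between solvent and positive control wells, and taken as the median over replicates. Treatment of pHGG cell lines and H9-derived neural stem cells with approved drugs was at a single final concentration of about 33 μM, in triplicate, for 7 days at 37 °C, 5% CO2.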

DIPGX37 = tested on: DIPGX37 (H3.3 K27M diffuse intrinsic pontine glioma line)
In short: as §1

DIPGX7 = tested on: DIPGX7 (H3.3 K27M diffuse intrinsic pontine glioma line)
In short: as §1

DIPGX9 = tested on: DIPGX9 (diffuse intrinsic pontine glioma line)
In short: as §1

HGGX39 = tested on: HGGX39 (paediatric high-grade glioma line)
In short: as §1

HGGX6 = tested on: HGGX6 (H3.3 G34R paediatric high-grade glioma line)
In short: as §1

HNSC = tested on: HNSC
In short: as §1

SUDIPGIV = tested on: SUDIPGIV (diffuse intrinsic pontine glioma line)
In short: as §1

SUDIPGVI = tested on: SUDIPGVI (diffuse intrinsic pontine glioma line)
In short: as §1

SUDIPGXIII = tested on: SUDIPGXIII (diffuse intrinsic pontine glioma line)
In short: as §1

Structure (SMILES) | growth inhibition (DIPGX29) | growth inhibition (DIPGX37) | growth inhibition (DIPGX7) | growth inhibition (DIPGX9) | growth inhibition (HGGX39) | growth inhibition (HGGX6) | growth inhibition (HNSC) | growth inhibition (SUDIPGIV) | growth inhibition (SUDIPGVI) | growth inhibition (SUDIPGXIII)
N[C@@H]1CCCCN(c2c(F)cc3c(=O)c(C(=O)O)cn(C4CC4)c3c2Cl)C1 | -3.25% | -0.479% | -2% | -1.55% | -1.72% | -3.25% | -0.931% | -3.46% | -2.21% | -0.978%
Cc1cnc(C(=O)O)c[n+]1[O-] | 1.49% | 2.38% | 1.7% | 5.6% | 1.15% | 2.68% | 3.09% | 1.14% | 1.26% | 0.57%
CC(C)NCC(O)c1ccc(O)c(O)c1 (stereo not given) | -3.68% | -0.899% | -1.64% | -0.316% | -1.58% | 0.187% | -3.47% | -0.959% | -4.2% | -0.909%
O=C(CCCN1CC=C(n2c(=O)[nH]c3ccccc32)CC1)c1ccc(F)cc1 | -2.81% | -3.22% | 1.35% | -2.63% | -0.994% | -4.16% | 3.11% | -2.04% | -2.84% | 0.682%
CO/N=C(\C(=O)N[C@@H]1C(=O)N2C(C(=O)O)=C(CSC(=O)c3ccco3)CS[C@H]12)c1csc(N)n1 | -1.65% | 1.16% | -1.04% | -0.83% | 0.968% | -1.16% | -1.6% | 1.14% | -0.598% | 0.953%
CCCc1nc2c(C)cc(-c3nc4ccccc4n3C)cc2n1Cc1ccc(-c2ccccc2C(=O)O)cc1 | -1.54% | -0.467% | -0.895% | -0.132% | -1.04% | -1.06% | -0.614% | -2.37% | 0.572% | -1.14%
CN(N=O)C(=O)N[C@H]1C(O)O[C@H](CO)[C@@H](O)[C@@H]1O (mixture of isomers) | 0.875% | 2.37% | 2.05% | 1.8% | 0.924% | 2.69% | 2.82% | 1.45% | 2.34% | 0.628%
Oc1ccc(/C=C/c2cc(O)cc(O)c2)cc1 | 2.03% | -0.532% | 4.05% | 1.48% | 1.37% | 2.36% | 3.97% | -5.92% | 1.29% | -0.764%
O=C1CC[C@@H](C(=O)N2CSC[C@H]2C(=O)O)N1 | 2.29% | 1.19% | 1.62% | 1.89% | 3.63% | 2.97% | 2.12% | 1.86% | 2.32% | -0.296%
CC(C)(OCc1nn(Cc2ccccc2)c2ccccc12)C(=O)O | -3.94% | -1.16% | -1.8% | -2.2% | -3.82% | -4.18% | -2.36% | -3.25% | -2.56% | 0.0548%
C/C(O)=C(\C#N)C(=O)Nc1ccc(C(F)(F)F)cc1 | 3.56% | 5.04% | 3.25% | 5.83% | 5.87% | 5.21% | 2.85% | 9.89% | 4.21% | -15.3%
CC1OC(n2cc(F)c(=O)[nH]c2=O)C(O)C1O (stereo not given) | -0.415% | 1.44% | -1.58% | 1.19% | -0.346% | 1.76% | -0.812% | 2.36% | 0.29% | 1.21%
Cc1cc(=O)[nH]c(=S)[nH]1 | 0.66% | -0.151% | 2.93% | 1.41% | 3.23% | 0.504% | 4.39% | 2.24% | 4.36% | 1.21%
CC(C)n1c(/C=C/[C@@H](O)C[C@@H](O)CC(=O)O)c(-c2ccc(F)cc2)c2ccccc21 | 4.64% | 0.671% | 6.29% | 6.39% | 18.7% | 10.2% | 26.9% | 26.2% | 0.023% | 3.96%
CCCCCCCCCCC[C@@H](C[C@@H]1OC(=O)[C@H]1CCCCCC)OC(=O)[C@H](CC(C)C)NC=O | -2.1% | -1.45% | -1.06% | -1.8% | -0.97% | 0.864% | -6.06% | -1.86% | -3.34% | 0.12%
O=C(O)c1cn(C2CC2)c2cc(N3CCNCC3)c(F)cc2c1=O | -1.96% | -2.35% | -2.23% | -1.26% | -1.56% | -1.82% | -1.04% | -1.7% | -2.88% | -1.57%
CN1CCN(CCCN2c3ccccc3Sc3ccc(C(F)(F)F)cc32)CC1 | 14.9% | 0.958% | 12.3% | 0.94% | 7.39% | 8.55% | 9.67% | 4.53% | -3.52% | 0.946%
CO/N=C(\C(=O)N[C@@H]1C(=O)N2C(C(=O)OCOC(=O)C(C)(C)C)=C(/C=C\c3scnc3C)CS[C@H]12)c1csc(N)n1 | -0.112% | 1.84% | 0.192% | -1.35% | 1.82% | -1.1% | 0.492% | 0.557% | 0.818% | -0.304%

Structure (SMILES) | growth inhibition (DIPGX29) | growth inhibition (DIPGX37) | growth inhibition (DIPGX7) | growth inhibition (DIPGX9) | growth inhibition (HGGX39) | growth inhibition (HGGX6) | growth inhibition (HNSC) | growth inhibition (SUDIPGIV) | growth inhibition (SUDIPGVI) | growth inhibition (SUDIPGXIII)
CO[C@H]1C[C@@H]2CC[C@@H](C)[C@@](O)(O2)C(=O)C(=O)N2CCCC[C@H]2C(=O)O[C@H]([C@H](C)C[C@@H]2CC[C@@H](O)[C@H](OC)C2)CC(=O)[C@H](C)/C=C(\C)[C@@H](O)[C@@H](OC)C(=O)[C@H](C)C[C@H](C)/C=C/C=C/C=C/1C | 6.5% | 0.955% | 6.15% | 16.4% | 10.5% | 10.3% | 10.4% | 4.5% | 6.53% | 0.792%
CC(C)C[C@H](NC(=O)[C@H](CCc1ccccc1)NC(=O)CN1CCOCC1)C(=O)N[C@@H](Cc1ccccc1)C(=O)N[C@@H](CC(C)C)C(=O)[C@@]1(C)CO1 | 49.4% | 59.1% | 55.8% | 55% | 51.3% | 57.8% | 56.9% | 55% | 52% | 29.5%
C[C@@H](NCCCc1cccc(C(F)(F)F)c1)c1cccc2ccccc12 | 8.61% | 3.26% | 6.24% | 5.87% | 5.43% | 18.9% | 49.7% | 4.23% | -0.119% | 0.33%
CN(c1nccc(=O)[nH]1)C1CCN(c2nc3ccccc3n2Cc2ccc(F)cc2)CC1 | 2.38% | 2.96% | 2.33% | 1.85% | 4.67% | 3.86% | 1.95% | 0.631% | 3.14% | -15%
Clc1ccc(COC(Cn2ccnc2)c2ccc(Cl)cc2Cl)c(Cl)c1 (stereo not given) | 3.52% and 3.73% | 2.39% and 1.02% | 2.11% and 1.8% | 4.24% and 1.75% | 8.09% and 4.5% | 8.84% and 5.54% | 8.12% and 18.4% | 11.2% and 18.5% | 2.08% and 0.276% | 8.9% and 4.15%
CCC(=O)O[C@]1(C(=O)CCl)[C@@H](C)C[C@H]2[C@@H]3C[C@H](F)C4=CC(=O)C=C[C@]4(C)[C@@]3(F)[C@@H](O)C[C@@]21C | 3.65% | 5.29% | 1.18% | 4.83% | 7.98% | 1.82% | -1.07% | 1.52% | 3.9% | 1.38%
CN(C)CCN(Cc1cccs1)c1ccccn1 | 1.96% | 3.64% | 1.81% | 0.429% | 5.09% | 1.78% | 2.78% | 0.871% | 3.63% | 0.391%
CC(=O)O[C@@]12CO[C@@H]1C[C@H](O)[C@@]1(C)C(=O)[C@H](O)C3=C(C)[C@@H](OC(=O)[C@H](O)[C@@H](NC(=O)OC(C)(C)C)c4ccccc4)C[C@@](O)([C@@H](OC(=O)c4ccccc4)[C@H]21)C3(C)C | 8.91% | 8.27% | 8.76% | 19.3% | 24.5% | 15.8% | 55.1% | 21.6% | 8.93% | 6.64%
Nc1ccn(C2CSC(CO)O2)c(=O)n1 (stereo not given) | 0.0189% | 0.319% | -0.231% | 0.518% | 0.787% | -0.895% | 1.26% | -0.385% | 1.46% | 0.705%
CCn1cc(C(=O)O)c(=O)c2cc(F)c(N3CCNCC3)cc21 | -0.303% | 1.84% | 0.79% | 0.854% | 3.3% | 2.09% | 3.22% | -0.867% | 0.897% | 3.56%
Fc1ccc(C(c2ccc(F)cc2)N2CCN(C/C=C/c3ccccc3)CC2)cc1 | 4.97% | 2.42% | 6.22% | 3.95% | 9.77% | 2.44% | 14.4% | 15.8% | 5.18% | 8.8%
O=C(O)CCNC(=O)c1ccccc1 | 0.362% | 2.48% | 0.618% | 0.575% | 0.895% | 0.906% | -1.4% | 0.839% | 1.57% | 1.01%
CC(=O)OCC(=O)[C@@]1(O)CC[C@H]2[C@@H]3CCC4=CC(=O)C=C[C@]4(C)[C@@]3(Cl)[C@@H](Cl)C[C@@]21C | 0.772% | 1.33% | 1.5% | 3.59% | 0.199% | -1.27% | 8.39% | -2.64% | -2.25% | 1.64%
O=C(Nc1ccccc1)OCC(CN1CCCCC1)OC(=O)Nc1ccccc1 (stereo not given) | -1.04% | -3.49% | -0.617% | -1.45% | -2.3% | -1.35% | 9.66% | -3.64% | -7.72% | 1.16%
CCCCOc1cc(C(=O)NCCN(CC)CC)c2ccccc2n1 | 8.77% | 4.81% | 9.69% | 3.99% | 6.11% | 5.06% | 13.1% | 2.91% | 3.16% | 1.33%
CN1CCOC(c2ccccc2)c2ccccc2C1 (stereo not given) | -3.82% | -1.11% | -0.00387% | -2.6% | -1.87% | -4.34% | 19.3% | -1.45% | -8.5% | 2.52%
CC(=O)Oc1ccccc1C(=O)O | 0.978% | 2.47% | 1.52% | 1.57% | 2.08% | 4% | 0.311% | -1.34% | 2.68% | -16%
